ROC1-CUL1 inh – human ROC1-CUL1 E3 ligase inhibition. P62877+Q13616. in vitro K48 di-Ub FRET, acceptor:donor ratio, 45 min. inhibition, % at 10 µM. actives 0.6% (n = 140,000). AID 1347404; in the data active = inhibition above about 25%
Target sequence (P62877 whole entry, looked up): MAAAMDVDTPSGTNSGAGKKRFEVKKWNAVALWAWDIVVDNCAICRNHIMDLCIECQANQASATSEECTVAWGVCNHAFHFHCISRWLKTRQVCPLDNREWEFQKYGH
Target sequence (Q13616 whole entry, looked up): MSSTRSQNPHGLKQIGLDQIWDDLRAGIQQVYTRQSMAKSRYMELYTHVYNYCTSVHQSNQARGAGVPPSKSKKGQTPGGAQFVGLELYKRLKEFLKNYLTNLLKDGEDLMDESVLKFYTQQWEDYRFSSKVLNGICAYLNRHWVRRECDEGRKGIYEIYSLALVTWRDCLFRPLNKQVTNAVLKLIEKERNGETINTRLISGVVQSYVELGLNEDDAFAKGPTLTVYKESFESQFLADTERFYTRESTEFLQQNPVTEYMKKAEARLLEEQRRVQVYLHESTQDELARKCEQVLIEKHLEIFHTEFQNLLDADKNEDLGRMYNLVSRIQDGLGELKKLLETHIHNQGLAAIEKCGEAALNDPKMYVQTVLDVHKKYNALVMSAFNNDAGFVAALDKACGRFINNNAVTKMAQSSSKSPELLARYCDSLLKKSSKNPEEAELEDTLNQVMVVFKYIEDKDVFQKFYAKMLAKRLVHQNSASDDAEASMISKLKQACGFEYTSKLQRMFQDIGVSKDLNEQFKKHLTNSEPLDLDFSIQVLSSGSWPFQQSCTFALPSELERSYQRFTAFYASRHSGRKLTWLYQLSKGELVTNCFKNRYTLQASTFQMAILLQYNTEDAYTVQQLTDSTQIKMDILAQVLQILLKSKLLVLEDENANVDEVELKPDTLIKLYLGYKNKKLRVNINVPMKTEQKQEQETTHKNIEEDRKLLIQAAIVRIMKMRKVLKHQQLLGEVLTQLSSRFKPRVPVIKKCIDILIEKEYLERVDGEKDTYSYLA
Of the large screens only hits and unclear results are named; the others gave an inactive call. This is one part of a sample in which hits are shown more often than they occur.

O=c1cc(C(F)(F)F)nc(N2CCN(Cc3ccccc3)CC2)[nH]1	none
CCOC(=O)c1c(NC(=O)CCCC(=O)O)sc(C)c1-c1ccc(F)cc1	none
COCCCNC(=O)Cc1cccc2ccccc12	none
O=C(NCC1COCCO1)c1cc(COc2ccccc2F)[nH]n1 (configuration not stated)	none
CCCCNC(=O)CCSc1ccc(Cl)cc1	none
O=C(O)Cc1ccccc1Sc1ccc(Cl)cc1	none
COC(=O)c1c(NC(=O)c2nn(C34CC5CC(CC(C5)C3)C4)cc2[N+](=O)[O-])sc2c1CCC(c1ccccc1)C2 (configuration not stated)	none
CC(C(=O)Nc1ccc(Cl)cc1C(F)(F)F)c1cccc(C(=O)c2ccccc2)c1 (configuration not stated)	none
Cc1ccc(N2NC(=O)/C(=C/c3ccc(F)cc3)C2=O)cc1C	ROC1-CUL1 inh 78
CC1CCN(S(=O)(=O)c2ccc(Cl)c(C(=O)Nc3cccc(C(=O)O)c3)c2)CC1	none
COc1ccc(N=C2C(=Nc3ccc(OC)cc3)N(c3ccc(S(N)(=O)=O)cc3)C(=S)N2c2ccc(OC)cc2)cc1	none
NC(=O)N=Nc1c(O)[nH]c2ccc(Br)cc12	none
CN(C)CC1=Nc2ccccc2C1=O	none
O=C1CC(CSCc2ccc(Cl)cc2)=NC(=O)N1	none
COc1ccc2c(c1)Cc1sc(NC(=O)c3ccccc3C)nc1-2	ROC1-CUL1 inh 32
O=C1NC(=S)N(c2ccccc2)C(=O)/C1=C/c1ccc(Sc2ccc(Cl)cc2)s1	ROC1-CUL1 inh 33
CC(=O)Nc1cc(NC(C)=O)[nH]n1	none
CCOC(=O)C1=C(C)N=c2s/c(=C\c3ccc(Cl)cc3)c(=O)n2C1c1ccc(C(C)C)cc1 (configuration not stated)	none
CCOC(=O)c1ccccc1NC(=O)/C=C/c1ccc(Br)cc1	none
CCCOC(=O)c1c(-c2ccc(OC)cc2)csc1NC(=O)c1cnccn1	none
CC(=O)NCC1CCN(C(=O)CN2C(=O)OC(C)(C)C2=O)CC1	none
CC1=NN(c2ccccc2)C(=O)/C1=C(/C=C/c1ccc2c(c1)OCO2)c1ccc(C)cc1	none
N=C1C(=O)c2c(N)cccc2C(=O)C1Br (configuration not stated)	ROC1-CUL1 inh 102
COC(=O)c1ccc(N2NC(=O)/C(=C/c3ccc(C)cc3)C2=O)cc1	ROC1-CUL1 inh 27
O=C(CCC1CCCN(Cc2ccccc2F)C1)NC1CC1 (configuration not stated)	none
Cc1ccc(N2C(=O)/C(=C/c3ccc(C(=O)O)cc3)SC2=S)cc1C	none
CN=C1CC=CC=C(C(=O)/C=C/c2cccc(C(F)(F)F)c2)C1=O	ROC1-CUL1 inh 80.7
Brc1nsc(SCSc2nc(Br)ns2)n1	ROC1-CUL1 inh 33.3
COc1ccc(OC)c(C(=O)O)c1N	none
Cc1[nH]n(-c2ccccc2)c(=O)c1C(c1ccc(C(=O)O)cc1)c1c(C)[nH]n(-c2ccccc2)c1=O	none
CCN(CC)C(=O)Oc1ccc2c(=O)c(-c3ccc(OC)c(OC)c3)coc2c1	none
CC(C)Oc1c(-c2ccc(F)cc2)c(=O)c1=O	none
CCN=C1CC=C(Br)C=C(C(=O)/C=C/c2ccc(OC)cc2)C1=O	none
O=C1NC(=S)N(c2cccc(F)c2)C(=O)/C1=C/c1cccn1-c1cccc(C(F)(F)F)c1	none
O=C(Nc1cc2nn(-c3ccccc3)nc2cc1Cl)c1ccc(Br)cc1	none
CCOC(=O)c1c(NC(=O)CCC(=O)O)sc(C)c1-c1ccc(CC(C)C)cc1	ROC1-CUL1 inh 91.3
NC(=O)c1ccc(-c2cccc(-c3ccn[nH]3)c2)s1	none
CCN=C1CC=CC=C(C(=O)/C=C/c2ccccc2Cl)C1=O	none
NS(=O)(=O)c1ccc(N=C2CC(=O)Oc3ccccc32)cc1	none
NC(=O)c1c(NC(=O)CSc2nc(-c3cccs3)cc(C(F)(F)F)n2)sc2c1CCCC2	none
N#CC1=CC2CCCC2=NC1=S (configuration not stated)	ROC1-CUL1 inh 106
CCCN1C(=O)/C(=C\c2ccco2)C(=O)N(c2ccccc2)C1=S	none
CCC(Oc1ccccc1F)C(=O)N1CCN(c2ccc(OC)cc2)CC1 (configuration not stated)	none
Cc1ccccc1NC(=O)CN1C(=O)S/C(=C\c2cccn2-c2cccc(C(=O)O)c2)C1=O	ROC1-CUL1 inh 51
CCCCCCC(=O)C1C(=O)NC(=O)N(c2ccccc2OC)C1=O (configuration not stated)	none
COc1cc(/C=C2\C(=O)NN(c3ccccc3)C2=O)ccc1OCc1ccccc1	none
